Assay results from PubChem BioAssay AID1159580 (chemical genetic matrix, 2015).
Where “and” joins values, the source holds several entries; their conditions need not be identical. Identical values can stand only once. Screen size: about 5,500 compounds; about 2,000 (36%) were called active. About 18% were inconclusive and are not listed. Cut-off read from the data, not from the text of the source: active = normalized growth mostly below about 0.91 (no sharp cut-off); inconclusive = no clear call, values can overlap the other calls; inactive = mostly above about 0.92. The list shows a part of the results.

Experiment: chemical genetic growth profiling, strain panel (AID 1159580);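 note: tested at 20 µM; growth read once vehicle control cultures reached saturation at 30 °C; 1 = growth at the plate median or of vehicle wells; lower values mean less growth of the strain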
Settings: S. cerevisiae deletion strains, growth OD

Measured: normalized growth

OCC(O)CN1CCN(c2ccccc2)CC1 (stereo unspecified)
inactive: locus YAL013W, strain DEP1, stronger effect = lower value 0.995 | locus YAL021C, strain ccr4, stronger effect = lower value 0.923 | locus YAL026C, strain drs2, stronger effect = lower value 0.982 | locus YAL030W, strain snc1, stronger effect = lower value 0.996 | locus YBL061C, strain skt5, stronger effect = lower value 0.989 | locus YBR009C, strain hhf1, stronger effect = lower value 1 | locus YBR021W, strain FUR4, stronger effect = lower value 0.972 | locus YBR023C, strain chs3, stronger effect = lower value 0.997 | locus YBR171W, strain sec66, stronger effect = lower value 0.968 | locus YBR229C, strain ROT2, stronger effect = lower value 0.984 | locus YBR231C, strain swc5, stronger effect = lower value 0.999 | locus YBR279W, strain paf1, stronger effect = lower value 0.974 | locus YCL011C, strain gbp2, stronger effect = lower value 0.977 | locus YCL016C, strain dcc1, stronger effect = lower value 0.988 | locus YCL029C, strain bik1, stronger effect = lower value 0.978 | locus YCL061C, strain MRC1, stronger effect = lower value 0.973 | locus YCL069W, strain vba3, stronger effect = lower value 0.989 | locus YCR088W, strain abp1, stronger effect = lower value 0.98 | locus YDL005C, strain med2, stronger effect = lower value 0.963 | locus YDL035C, strain GPR1, stronger effect = lower value 1.02 | locus YDL040C, strain nat1, stronger effect = lower value 0.979 | locus YDL074C, strain BRE1, stronger effect = lower value 0.984 | locus YDL101C, strain DUN1, stronger effect = lower value 0.984 | locus YDL134C, strain PPH21, stronger effect = lower value 0.991 | locus YDL185W, strain tfp1, stronger effect = lower value 0.99 | locus YDL192W, strain arf1, stronger effect = lower value 0.995 | locus YDR001C, strain nth1, stronger effect = lower value 0.98 | locus YDR069C, strain doa4, stronger effect = lower value 0.982 | locus YDR101C, strain arx1, stronger effect = lower value 0.965 | locus YDR137W, strain rgp1, stronger effect = lower value 0.95 | locus YDR150W, strain NUM1, stronger effect = lower value 1 | locus YDR159W, strain sac3, stronger effect = lower value 1.01 | locus YDR162C, strain NBP2, stronger effect = lower value 1.01 | locus YDR195W, strain ref2 0.967 | locus YDR297W, strain sur2, stronger effect = lower value 0.982 | locus YDR318W, strain mcm21, stronger effect = lower value 0.989 | locus YDR334W, strain swr1, stronger effect = lower value 0.945 | locus YDR335W, strain msn5, stronger effect = lower value 0.978 | locus YDR388W, stronger effect = lower value 0.991 | locus YDR392W, strain spt3, stronger effect = lower value 0.931 | locus YDR502C, strain sam2, stronger effect = lower value 0.995 | locus YEL003W, strain gim4, stronger effect = lower value 0.938 | locus YEL037C, strain rad23, stronger effect = lower value 0.986 | locus YEL061C, strain CIN8 (second series), stronger effect = lower value 0.985 | locus YEL061C, strain CIN8, stronger effect = lower value 1 | locus YER015W, strain faa2, stronger effect = lower value 1 | locus YER016W, strain bim1, stronger effect = lower value 0.991 | locus YER110C, stronger effect = lower value 0.988 | locus YER111C, strain swi4, stronger effect = lower value 0.983 | locus YER155C, strain BEM2 (second series), stronger effect = lower value 1 | locus YER155C, strain BEM2, stronger effect = lower value 0.977 | locus YER167W, strain BCK2, stronger effect = lower value 1.01 | locus YGL078C, strain dbp3, stronger effect = lower value 0.991 | locus YGL086W, strain mad1, stronger effect = lower value 0.998 | locus YGL167C, strain pmr1, stronger effect = lower value 0.998 | locus YGL173C, strain kem1, stronger effect = lower value 0.978 | locus YGL227W, strain vid30, stronger effect = lower value 0.985 | locus YGL240W, strain doc1, stronger effect = lower value 1.01 | locus YGL248W, strain PDE1, stronger effect = lower value 0.975 | locus YGL253W, strain hxk2, stronger effect = lower value 0.993 | locus YGR078C, strain PAC10, stronger effect = lower value 0.99 | locus YGR135W, strain pre9, stronger effect = lower value 0.98 | locus YGR229C, strain SMI1, stronger effect = lower value 1.01 | locus YGR252W, strain gcn5, stronger effect = lower value 1.08 | locus YHR013C, strain ard1, stronger effect = lower value 0.953 | locus YHR027C, strain rpn1, stronger effect = lower value 0.984 | locus YHR030C, strain SLT2, stronger effect = lower value 0.991 and 0.969 | locus YHR079C, strain IRE1 (second series), stronger effect = lower value 0.991 | locus YHR079C, strain IRE1, stronger effect = lower value 0.965 | locus YHR094C, strain hxt1, stronger effect = lower value 0.992 | locus YHR129C, strain ARP1, stronger effect = lower value 0.985 | locus YHR142W, strain chs7, stronger effect = lower value 0.932 | locus YHR200W, strain rpn10, stronger effect = lower value 0.993 | locus YIL066C, strain RNR3, stronger effect = lower value 1 | locus YIL073C, strain SPO22, stronger effect = lower value 1.03 | locus YIL125W, strain kgd1, stronger effect = lower value 1 | locus YIR030C, strain dcg1, stronger effect = lower value 0.988 | locus YJL092W, strain hpr5, stronger effect = lower value 0.965 | locus YJL095W, strain BCK1 (second series), stronger effect = lower value 0.989 | locus YJL095W, strain BCK1, stronger effect = lower value 0.981 and 0.975 | locus YJL115W, strain asf1, stronger effect = lower value 0.965 | locus YJL129C, strain trk1, stronger effect = lower value 0.957 | locus YJL134W, strain LCB3, stronger effect = lower value 0.988 | locus YJL154C, strain vps35, stronger effect = lower value 0.983 | locus YJL164C, strain tpk1, stronger effect = lower value 0.966 | locus YJL166W, strain qcr8, stronger effect = lower value 1 | locus YJL168C, strain set2, stronger effect = lower value 0.983 | locus YJL187C, strain SWE1 (second series), stronger effect = lower value 0.988 | locus YJL187C, strain SWE1, stronger effect = lower value 0.981 | locus YJR043C, strain POL32, stronger effect = lower value 0.977 | locus YJR066W, strain TOR1, stronger effect = lower value 0.908
